“And” between values parts separate entries of the source, which are not always exact repeats. Equal entries are not always repeated. The source made the active and inactive calls. The calls were made as follows: active = hit-call score of the fitted dose curve at least 0.9, where 1 is the maximum; inactive = score below 0.9.
assay: BSK_4H_SRB: Viability Assessment in the BioMAP Diversity Plus: 4H Assay (AID 2283027); conditions: primary human endothelial cells (HUVEC);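 also: cells exposed to compound for 24 h before staining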;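 as to AC50: curves fitted both ways versus DMSO so AC50 may be loss or gain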
Method: BSK_4H is a cell-based, multiplexed-readout assay that uses umbilical vein endothelium, a human vascular primary cell, with measurements taken at 24 hours after chemical dosing in a 96-well plate.BSK_4H_SRB is an assay component measured in the BSK_4H assay. It measures […] related to cell death using Sulforhodamine staining technology.Data from the assay component BSK_4H_SRB was analyzed into 1 assay endpoint. This assay endpoint, BSK_4H_SRB, was analyzed with bidirectional fitting relative to DMSO as the negative control and baseline of activity. Using a type of viability reporter, gain or loss-of-signal activity can be used to understand changes in the signaling. Furthermore, this assay endpoint can be referred to as a primary readout, because this assay has produced multiple assay endpoints where this one serves a signaling function. To generalize the intended target to other relatable targets, this assay endpoint is annotated to the cell morphology intended target family, where the subfamily is cell conformation.
The levels of cell surface (or secreted, indicated by the prefix "s") biomarker endpoints were measured by ELISA. Overt cytotoxicity to cells in confluent adherent cultures (all systems other than the BT system) was assessed by measuring total protein levels using sulforhodamine B (SRB) staining in parallel cultures at the time of biomarker measurements, indicated as SRB endpoints. For proliferation assays for adherent cell types, individual cell types are cultured at sub-confluence and relative cell numbers quantified by SRB staining at time points optimized for each system (48 h: 3C and CASM3C systems; 72 h: BT and HDF3CGF systems; 96 h: SAg system). SRB was performed by staining cells with 0.1% SRB after fixation with 10% TCA and reading wells at 560 nm.Viability and proliferation of PBMC (T cells) was quantified by Alamar Blue reduction for the SAg and BT systems. For PBMC viability (referred to as PBMC Cytotoxicity within the assay endpoint names), cells were plated (75,000/well in a 96-well plate) and then chemical samples added for 1 h before addition of activators, SEB and TSST-1 (20 ng/mL final concentration each). Cells were incubated for 90 h. Then, Alamar Blue (20 uL/well) (Invitrogen, Cat DAL1100) was added for 6 h, and the plates were read with a fluorescence microplate reader at 546/580 nm (excitation/emission). For PBMC proliferation, cells were plated and activated as above but incubated for only 16 h prior to addition of Alamar Blue. Plates were read after 6 h.

Structure (SMILES) | outcome | AC50
CCOc1nc(F)cc2nc(S(=O)(=O)Nc3c(Cl)cccc3C(=O)OC)nn12 | inactive | 
N#[N+]c1ccc2c(S(=O)(=O)[O-])cccc2c1O | inactive | 
CCCCC(CC)COC(=O)c1ccccc1O (stereo unspecified) |  | 18.2 µM (active)
CCO[Si](C)(OCC)OCC | inactive | 
CCCCC(CC)COCC1CO1 (stereo unspecified) | inactive | 
C=CC(=O)OCC(Br)CBr (stereo unspecified) |  | 31.6 µM (active)
c1ccc2c(c1)ccc1cc3c(ccc4ccccc43)cc12 | inactive | 
CCCCNc1ccc(NCCCC)c2c1C(=O)c1ccccc1C2=O | inactive | 
S=C(NC1CCCCC1)NC1CCCCC1 | inactive | 
CC1OC1C1CCC2(C)OC2C1 (stereo unspecified) | inactive | 
CCCCCCCCc1ccc(Nc2ccc(CCCCCCCC)cc2)cc1 | inactive | 
CCCCCCCCCCCCCCCC[N+](C)(C)CC |  | 1.57 µM (active)
C#CC1(O)CC[C@H]2[C@@H]3CCC4=CCCC[C@@H]4[C@H]3CC[C@@]21C (stereo partly specified) |  | 8.54 µM (active)
c1ccc(-c2ccccn2)nc1 | inactive | 
O=c1c2ccccc2oc2ccccc12 | inactive | 
O=C(Cl)c1cc(C(=O)Cl)cc(C(=O)Cl)c1 |  | 26.8 µM (active)
CCO[Si](CCCN=C=O)(OCC)OCC | inactive | 
CCOC(=O)c1ccccc1C(=C1C=C(Br)C(=O)C(Br)=C1)c1cc(Br)c(O)c(Br)c1 |  | 19.1 µM (active) and 20.3 µM (active)

Structure (SMILES) | outcome | AC50
O=Nc1ccc(O)cc1 | inactive | 
c1ccc2c(c1)ccc1ncccc12 |  | 20 µM (active)
Nc1ccc(N)c(Cl)c1 |  | 27.4 µM (active) and 30.5 µM (active)
COc1ccc2nc(N)sc2c1 | inactive | 
C=CC=CC=CCCCCC | inactive | 
CO[Si](OC)(OC)c1ccccc1 | inactive | 
COCc1c(C(C)C)nc(C(C)C)c(/C=C/[C@@H](O)C[C@@H](O)CC(=O)O)c1-c1ccc(F)cc1 |  | 0.0192 µM (active)
CN1C(=O)N(C)C(O)C1O (stereo unspecified) | inactive | 
O=C(c1ccc(O)cc1)c1ccc(O)cc1O | inactive | 
C=CCOc1c(Br)cc(Br)cc1Br | inactive | 
C=CCOCC(O)CCl (stereo unspecified) | inactive | 
CCCCC/C=C\C/C=C\CCCCCCCC(=O)OC |  | 20 µM (active)
CC(C)(c1cc(Br)c(OCCO)c(Br)c1)c1cc(Br)c(OCCO)c(Br)c1 |  | 16.2 µM (active)
C/C=C\C/C=C/CCCCCCCCOC(C)=O |  | 12.7 µM (active)
CC(C)C(=O)C(C)C | inactive | 
C=C[Si](OC(C)=O)(OC(C)=O)OC(C)=O | inactive | 
O=C1CCCN1CCO | inactive | 
O=C(Nc1ccccc1SSc1ccccc1NC(=O)c1ccccc1)c1ccccc1 | inactive | 

Source: PubChem BioAssay (EPA / NIEHS)
